Measured values published in article PMC7826789 (International Journal of Molecular Sciences, 2021).

test system: T1, ADCK3; details: Compound Concentration (nM):1000
T1 construct: gene CABC1
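Note: KINOMEscan scanMAX binding as percent activity remaining versus control; lower means stronger binding.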

SMILES	Percent Control [%]
Cl.O=C(Nc1ccc(Oc2ccc3[nH]c(NC(=O)c4ccco4)nc3c2)cc1)Nc1cc(C(F)(F)F)ccc1F [GW683134A]	100
O=C(Nc1n[nH]c2nc(-c3ccc(O)cc3)c(Br)cc12)C1CC1 [SB-725317]	100
COc1cc2ncnc(Nc3ccc4c(cnn4Cc4ccccc4)c3)c2cc1OC.Cl [GW282449A]	100
CN(C)CCNC(=O)Nc1ccc(N(C)c2ccnc(Nc3ccc(CS(C)(=O)=O)cc3)n2)cc1.Cl [GW830900A]	100
CC1=C(C(=O)Nc2ccc3[nH]ncc3c2)C(c2ccc(Cl)c(Cl)c2)CC(=O)N1 (stereo not shown) [GSK299115A]	99
COc1ccc(COc2ccc(Cc3cnc(N)nc3N)cc2OC)cc1 [GW632580X]	92
CCS(=O)(=O)c1ccc(OC)c(Nc2ncc(-c3cccc(F)c3)o2)c1 [GW621970X]	100
COc1cc(/C=N/Nc2ncnc3[nH]ncc23)ccc1O [GW578748X]	100
C/C(Nc1ccc(S(N)(=O)=O)cc1)=C1/C(=O)Nc2ccccc21 [GW335962X]	100
CN1CCN(C(=O)c2ccc(NC(=O)Nc3ccc(N(C)c4ccnc(Nc5ccc(CS(C)(=O)=O)cc5)n4)cc3)cc2)CC1.Cl [GW830263A]	100
CC1=C(C(=O)Nc2ccc3[nH]ncc3c2)C(c2ccc3ccccc3c2)CC(=O)N1 (stereo not shown) [GSK270822A]	100
COc1ccc2cc(-c3c(-c4ccncc4)nc(-c4ccc(S(C)(=O)=O)cc4C)n3C)ccc2c1 [SB-633825]	100
COc1ccccc1-c1cc(/C=C2\C(=O)Nc3ncc(Br)cc32)cc(Br)c1O [GW442130X]	100
